Experimental data: PubChem BioAssay AID602364 (National Center for Advancing Translational Sciences (NCATS), 2012)
Results filed as inconclusive are left out. Active and inactive are the calls of the source. The call rests on the fitted dose curve; in most records, active means well fitted inhibition curve with a large enough effect; inconclusive means small, poorly fitted or top-dose-only effect; inactive means flat fitted curve, though single readings scatter.

Biological target: Luciferin 4-monooxygenase (Photinus pyralis) (UniProt P08659)
Experiment: FLuc inhibitory activity for the follow-up compounds in a biochemical assay with 1mM ATP
Settings: purified P. pyralis luciferase, luminescence; series mostly up to 57.5 µM; activity change, negative = inhibition: at the top concentration
From the text: NCGC Assay Overview: Firefly (Photinus pyralis) luciferase is one of the most commonly used transcriptional reporters. It is considered one of the more dynamically responsive reporters - that is, responsive to changes in reporter transcription - as it requires no post-translational modifications and is enzymatically active directly after protein synthesis (Wood, 1998). With no endogenous expression in mammalian cells and without the requirement of external excitation, it offers very little background signal, thus generally providing excellent signal to background for most assays. Previous profiling work to determine the prevalence of compounds that affect FLuc enzymatic activity (PubChem AID 411) identified that ~3% of the MLSMR library (then at ~72K) inhibited FLuc. […] Of the compounds identified in this profile that inhibited FLuc, 151 compounds were selected for further analysis, in an effort to better understand their mode of inhibiting FLuc. The assay described here was to determine the activity of the compounds in a FLuc assay that contained a KM concentration of D-luciferin and a high concentration (1mM) of ATP.
NCGC Assay Protocol Summary: Reagents: 50mM Tris acetate, pH 7.5; 10mM Mg acetate; 10uM D-luciferin (Sigma #L9504); 1mM ATP; 0.01% Tween-20; 0.05% BSA; 10nM P. pyralis luciferase (Sigma #L9506) Control compounds used were two known firefly luciferase inhibitors (3-(5-(3-chlorophenyl)-1,2,4-oxadiazol-3-yl)benzoic acid and 5-(2-fluorophenyl)-3-phenyl-1,2,4-oxadiazole), and DMSO. Three microliters containing firefly luciferase substrates in buffer (final concentrations: 50mM Tris acetate, pH 7.5, 10mM Mg acetate, 0.01% Tween-20, 0.05% BSA, 10uM D-luciferin, 1mM ATP) are dispensed into each well of a Greiner white, solid-bottom 1536-well format plate using a flying reagent dispenser (FRD). These assay plates were then treated with 23nL of compound or DMSO using a Kalypsys pin tool, which allows for delivery of a 12-point intraplate titration of each compound to the assay plate (quantitative HTS), with a final compound concentrations ranging from approximately ~60uM to 0.3nM. One microliter of firefly luciferase in […] Tris-acetate buffer was then delivered by FRD to each well for a final enzyme concentration of 10nM. Luciferase activity was then measured using a ViewLux CCD imager (PerkinElmer), with an average exposure time of 2-30 seconds (2X binning, medium/high gain).

Sequence of Luciferin 4-monooxygenase (Photinus pyralis) (P08659 whole entry, looked up): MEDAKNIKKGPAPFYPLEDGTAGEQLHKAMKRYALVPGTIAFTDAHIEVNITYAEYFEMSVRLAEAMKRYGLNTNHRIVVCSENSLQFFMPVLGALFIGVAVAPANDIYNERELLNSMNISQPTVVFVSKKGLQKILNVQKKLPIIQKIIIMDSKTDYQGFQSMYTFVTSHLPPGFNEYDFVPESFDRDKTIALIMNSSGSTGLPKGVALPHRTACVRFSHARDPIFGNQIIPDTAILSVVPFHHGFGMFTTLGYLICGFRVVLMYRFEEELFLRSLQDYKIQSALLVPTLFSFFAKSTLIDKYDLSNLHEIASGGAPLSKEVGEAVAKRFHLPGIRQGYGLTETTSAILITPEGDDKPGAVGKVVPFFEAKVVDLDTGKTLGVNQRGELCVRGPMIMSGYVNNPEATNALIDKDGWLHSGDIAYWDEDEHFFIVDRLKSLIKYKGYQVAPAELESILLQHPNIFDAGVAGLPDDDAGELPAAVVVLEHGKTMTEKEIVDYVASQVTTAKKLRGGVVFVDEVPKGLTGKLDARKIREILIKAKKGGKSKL

Structure (SMILES) | Potency | activity change, negative = inhibition
C/C(=N\NC(=O)c1ccccc1NC(=O)c1ccc(Cl)cc1)c1ccncc1 | 0.146 µM (active) | –
COc1ccc(-c2nc3ccccc3s2)cc1O | 0.0259 µM (active) | –
CCOC(=O)N1CCN(CC(=O)Nc2nc3ccc(OC)cc3s2)CC1 | – | -4.98% (inactive)
O=C(Cc1ccccc1)Nc1ccc(C(=O)Nc2ccccc2C(=O)O)cc1 | 20.6 µM (active) | –
Nc1ccccc1C(=O)Nc1cccc(C(=O)O)c1 | 3.66 µM (active) | –
Cn1c(N/N=C/c2cc3ccccc3nc2Cl)nc2ccccc21 | 14.6 µM (active) | –
O=C(Nc1cccc(-c2nc3ccccc3s2)c1)C1=COCCO1 | 25.9 µM (active) | –
COc1cc(OC)cc(C(=O)Nc2ccccc2-c2nc3ccccc3s2)c1 | – | 5.57% (inactive)
Cc1ccc2sc(-c3ccc(NC(=O)c4cc(-n5cnnc5)ccc4Cl)cc3)nc2c1 | 1.63 µM (active) | –
COc1ccc(C(=O)Nc2ccccc2-c2nc3ccccc3s2)c(OC)c1 | – | 4.69% (inactive)
O=C(O)c1ccc(NC(=O)c2cccc(C(=O)Nc3ccc(C(=O)O)cc3)c2)cc1 | – | 0.635% (inactive)
Cc1ccc(C(=O)Nc2cccc(C(=O)O)c2)cc1S(=O)(=O)N1CCOCC1 | 3.26 µM (active) | –
O=C(Nc1ccccc1C(=O)O)c1cccc(NC(=O)c2ccccc2Cl)c1 | 20.6 µM (active) | –
O=C(O)c1cccc(NC(=O)c2ccc(S(=O)(=O)c3ccccc3)cc2)c1 | 11.6 µM (active) | –
Nc1ccc(-c2nc3cc(N)ccc3s2)cc1 | 0.259 µM (active) | –
Nc1cccc(-c2nc3ccc(N)cc3s2)c1 | 0.116 µM (active) | –
CC(C)(C)C(=O)Nc1ccc(-c2nc3ccccc3s2)cc1 | 0.0259 µM (active) | –
Cc1ccc(C(=O)O/N=C(\N)c2ccccn2)c(Cl)c1 | 0.0046 µM (active) | –
O=C(O)c1cccc(NC(=O)c2ccc(Cl)c(S(=O)(=O)N3CCCCCC3)c2)c1 | 0.366 µM (active) | –
COc1ccc(-c2nc3ccccc3s2)cc1NC(=O)c1ccc(F)cc1 | – | -4.53% (inactive)

Structure (SMILES) | Potency | activity change, negative = inhibition
COc1ccccc1C(=O)Nc1ccc(C(=O)O)cc1 | – | -2.29% (inactive)
Nc1ccc2nc(-c3ccccc3)sc2c1 | 0.0366 µM (active) | –
CCOc1ccc2nc(NC(=O)Cc3cccs3)sc2c1 | 3.66 µM (active) | –
Cc1ccc2sc(-c3ccc(N)cc3)nc2c1 | 0.0366 µM (active) | –
COc1ccc(CC(=O)Nc2ccc(-c3nc4ccccc4s3)c(C)c2)cc1 | 18.3 µM (active) | –
O=C(O)c1ccc(NC(=O)c2ccccc2NC(=O)c2ccccc2Br)cc1 | – | -3.88% (inactive)
O=C(Nc1ccccc1C(=O)O)c1cccc(NC(=O)c2ccccc2Br)c1 | 36.6 µM (active) | –
COc1c(C)cccc1C(=O)Nc1ccc(-c2nc3ccccc3s2)c(Cl)c1 | – | 6.89% (inactive)
O=C(Nc1ccccc1C(=O)O)c1cc(S(=O)(=O)Nc2cccc(F)c2)ccc1Cl | – | -5.57% (inactive)
CCCC(=O)Nc1nc2ccc(OCC)cc2s1 | 3.26 µM (active) | –
COc1ccc2nc(NC(=O)CCc3ccc(OC)c(OC)c3)sc2c1 | – | 5.86% (inactive)
CCn1c(C)nc2cc(-c3nc4n(n3)Cc3ccccc3-4)ccc21 | 0.0326 µM (active) | –
O=C(Nc1ccccc1C(=O)O)c1ccc(NC(=O)C2CC2)cc1 | 3.66 µM (active) | –
Cc1ccc(NS(=O)(=O)c2ccc(Cl)c(C(=O)Nc3cccc(C(=O)O)c3)c2)cc1 | – | -8.69% (inactive)
COc1ccc(C(=O)Nc2ccccc2C(=O)Nc2ccc(C(=O)O)cc2)cc1 | 18.3 µM (active) | –
O=C(O)c1ccc(NC(=O)c2cc(S(=O)(=O)N3CCCCC3)c(Cl)cc2Cl)cc1 | – | 4.47% (inactive)
O=C(Nc1ccccc1C(=O)O)c1cc(S(=O)(=O)NCc2ccccc2)ccc1Cl | – | 0.773% (inactive)
O=C(O)c1ccc(NC(=O)c2ccccc2NC(=O)c2ccccc2Cl)cc1 | – | -2.01% (inactive)
O=C(O)c1cccc(NC(=O)c2cccc(S(=O)(=O)N3CCCCC3)c2)c1 | 2.31 µM (active) | –
Cc1ccc2nc(-c3ccc(NC(=O)CN4CCN(C(=O)c5ccco5)CC4)cc3)sc2c1 | 4.11 µM (active) | –
